Data on 16 compounds can be found in PubChem BioAssay.

The nature of assay [1]: binders of probe aFSTL3 on microarray, primary screen, stem cell growth factor project, biochemical, small-molecule microarray, fluorescence 635/667 (AID 1064).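 Note: measures binding of the biotinylated anti-FSTL3 antibody to printed compounds.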 To be noted: higher = more signal.
A short description of assay [2]: binders from COS7 lysate, DM2A8 probe, primary screen, torsin A project, cell lysate, small-molecule microarray, fluorescence 635/667 (AID 1065). As to conditions: higher = more signal, COS7 lysate expressing mutant human TOR1A.
Assay [3] in a line: binders of probe aFGF2 on microarray, primary screen, stem cell growth factor project, biochemical, small-molecule microarray, fluorescence 635/667 (AID 1067).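 Note: measures binding of biotinylated aFGF2 protein to printed compounds on slides; z-score merges feature fluorescence and signal-to-noise across triplicate slides.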 To be noted: higher = more signal.
Assay [4] is described as follows: binders of probe aFGF10 on microarray, primary screen, stem cell growth factor project, biochemical, small-molecule microarray, fluorescence 635/667 (AID 1071).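 Note: score merges 667 nm spot intensity and signal to noise from triplicate slides.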 As to conditions: higher = more signal.
In assay [5] the target is Neurogenic locus notch homolog protein 2 (Homo sapiens) (UniProt Q04721). As to the kind of experiment: Notch2 binders on small-molecule microarrays, primary screen, biochemical, small-molecule microarray, 635 nm fluorescence, stem cell growth factors (AID 1073). As to conditions: Notch2 binding, higher = more signal.
The target in assay [6] is Pro-neuregulin-1, membrane-bound isoform (Homo sapiens) (UniProt Q02297). As to the kind of experiment: NRG1 binders on small-molecule microarrays, primary screen, psychiatric disease protein project, biochemical, small-molecule microarray, fluorescence 635/667 (AID 1075).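 Note: score combines 667 nm spot fluorescence with signal to noise.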 As to conditions: NRG1 binding, 635 nm fluorescence, higher = more signal.
Assay [7] deals with Neuregulin-1 EGF-like domain. As to the kind of experiment: binders of neuregulin-1 EGF-like domain, primary screen, biochemical, small-molecule microarray, 635 nm fluorescence (AID 1081).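 Note: binding of the protein to compounds printed on small-molecule microarray slides.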 To be noted: small-molecule microarray binding, higher = more signal.
Assay [8] can be described thus: FRG1 promoter luciferase signal modulators, primary screen, FRG1 inhibition for FSHD, cell-based, C2C12 myotubes, firefly/Renilla luciferase, luminescence (AID 1084). To be noted: higher = more signal, called active from +8 up or from −8 down.
The nature of assay [9]: binders of probe aFST on microarray, primary screen, stem cell growth factor project, biochemical, small-molecule microarray, fluorescence 635/667 (AID 1086).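 Note: score merges 667 nm fluorescence with signal-to-noise of each printed compound spot.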 To be noted: higher = more signal.
A short description of assay [10]: binders of probe aHhip on microarray, primary screen, stem cell growth factor project, biochemical, small-molecule microarray, fluorescence 635/667 (AID 1087).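 Note: score merges spot fluorescence at 667nm with spot signal to noise ratio.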 To be noted: higher = more signal.

Active and inactive are the calls of the source.

Pro-neuregulin-1, membrane-bound isoform (Homo sapiens), sequence (Q02297 whole entry, looked up, the tested form may be a part, canonical isoform): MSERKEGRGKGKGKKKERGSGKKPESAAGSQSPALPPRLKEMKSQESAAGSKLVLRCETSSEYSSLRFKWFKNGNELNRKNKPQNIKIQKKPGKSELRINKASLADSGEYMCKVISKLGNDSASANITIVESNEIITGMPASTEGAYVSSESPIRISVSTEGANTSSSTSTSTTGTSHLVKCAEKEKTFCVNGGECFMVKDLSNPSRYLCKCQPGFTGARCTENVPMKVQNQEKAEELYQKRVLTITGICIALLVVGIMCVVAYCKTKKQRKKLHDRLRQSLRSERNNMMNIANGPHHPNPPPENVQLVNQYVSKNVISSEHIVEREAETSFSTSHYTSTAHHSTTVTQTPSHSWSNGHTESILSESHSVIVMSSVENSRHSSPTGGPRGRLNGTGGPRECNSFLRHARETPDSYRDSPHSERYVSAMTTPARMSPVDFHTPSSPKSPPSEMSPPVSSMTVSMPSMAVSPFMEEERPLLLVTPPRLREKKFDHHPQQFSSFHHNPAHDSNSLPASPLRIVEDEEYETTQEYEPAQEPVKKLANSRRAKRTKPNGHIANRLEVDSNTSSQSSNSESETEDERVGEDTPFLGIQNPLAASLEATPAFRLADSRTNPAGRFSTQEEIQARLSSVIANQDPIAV
Neurogenic locus notch homolog protein 2 (Homo sapiens), sequence (Q04721 whole entry, looked up, canonical isoform): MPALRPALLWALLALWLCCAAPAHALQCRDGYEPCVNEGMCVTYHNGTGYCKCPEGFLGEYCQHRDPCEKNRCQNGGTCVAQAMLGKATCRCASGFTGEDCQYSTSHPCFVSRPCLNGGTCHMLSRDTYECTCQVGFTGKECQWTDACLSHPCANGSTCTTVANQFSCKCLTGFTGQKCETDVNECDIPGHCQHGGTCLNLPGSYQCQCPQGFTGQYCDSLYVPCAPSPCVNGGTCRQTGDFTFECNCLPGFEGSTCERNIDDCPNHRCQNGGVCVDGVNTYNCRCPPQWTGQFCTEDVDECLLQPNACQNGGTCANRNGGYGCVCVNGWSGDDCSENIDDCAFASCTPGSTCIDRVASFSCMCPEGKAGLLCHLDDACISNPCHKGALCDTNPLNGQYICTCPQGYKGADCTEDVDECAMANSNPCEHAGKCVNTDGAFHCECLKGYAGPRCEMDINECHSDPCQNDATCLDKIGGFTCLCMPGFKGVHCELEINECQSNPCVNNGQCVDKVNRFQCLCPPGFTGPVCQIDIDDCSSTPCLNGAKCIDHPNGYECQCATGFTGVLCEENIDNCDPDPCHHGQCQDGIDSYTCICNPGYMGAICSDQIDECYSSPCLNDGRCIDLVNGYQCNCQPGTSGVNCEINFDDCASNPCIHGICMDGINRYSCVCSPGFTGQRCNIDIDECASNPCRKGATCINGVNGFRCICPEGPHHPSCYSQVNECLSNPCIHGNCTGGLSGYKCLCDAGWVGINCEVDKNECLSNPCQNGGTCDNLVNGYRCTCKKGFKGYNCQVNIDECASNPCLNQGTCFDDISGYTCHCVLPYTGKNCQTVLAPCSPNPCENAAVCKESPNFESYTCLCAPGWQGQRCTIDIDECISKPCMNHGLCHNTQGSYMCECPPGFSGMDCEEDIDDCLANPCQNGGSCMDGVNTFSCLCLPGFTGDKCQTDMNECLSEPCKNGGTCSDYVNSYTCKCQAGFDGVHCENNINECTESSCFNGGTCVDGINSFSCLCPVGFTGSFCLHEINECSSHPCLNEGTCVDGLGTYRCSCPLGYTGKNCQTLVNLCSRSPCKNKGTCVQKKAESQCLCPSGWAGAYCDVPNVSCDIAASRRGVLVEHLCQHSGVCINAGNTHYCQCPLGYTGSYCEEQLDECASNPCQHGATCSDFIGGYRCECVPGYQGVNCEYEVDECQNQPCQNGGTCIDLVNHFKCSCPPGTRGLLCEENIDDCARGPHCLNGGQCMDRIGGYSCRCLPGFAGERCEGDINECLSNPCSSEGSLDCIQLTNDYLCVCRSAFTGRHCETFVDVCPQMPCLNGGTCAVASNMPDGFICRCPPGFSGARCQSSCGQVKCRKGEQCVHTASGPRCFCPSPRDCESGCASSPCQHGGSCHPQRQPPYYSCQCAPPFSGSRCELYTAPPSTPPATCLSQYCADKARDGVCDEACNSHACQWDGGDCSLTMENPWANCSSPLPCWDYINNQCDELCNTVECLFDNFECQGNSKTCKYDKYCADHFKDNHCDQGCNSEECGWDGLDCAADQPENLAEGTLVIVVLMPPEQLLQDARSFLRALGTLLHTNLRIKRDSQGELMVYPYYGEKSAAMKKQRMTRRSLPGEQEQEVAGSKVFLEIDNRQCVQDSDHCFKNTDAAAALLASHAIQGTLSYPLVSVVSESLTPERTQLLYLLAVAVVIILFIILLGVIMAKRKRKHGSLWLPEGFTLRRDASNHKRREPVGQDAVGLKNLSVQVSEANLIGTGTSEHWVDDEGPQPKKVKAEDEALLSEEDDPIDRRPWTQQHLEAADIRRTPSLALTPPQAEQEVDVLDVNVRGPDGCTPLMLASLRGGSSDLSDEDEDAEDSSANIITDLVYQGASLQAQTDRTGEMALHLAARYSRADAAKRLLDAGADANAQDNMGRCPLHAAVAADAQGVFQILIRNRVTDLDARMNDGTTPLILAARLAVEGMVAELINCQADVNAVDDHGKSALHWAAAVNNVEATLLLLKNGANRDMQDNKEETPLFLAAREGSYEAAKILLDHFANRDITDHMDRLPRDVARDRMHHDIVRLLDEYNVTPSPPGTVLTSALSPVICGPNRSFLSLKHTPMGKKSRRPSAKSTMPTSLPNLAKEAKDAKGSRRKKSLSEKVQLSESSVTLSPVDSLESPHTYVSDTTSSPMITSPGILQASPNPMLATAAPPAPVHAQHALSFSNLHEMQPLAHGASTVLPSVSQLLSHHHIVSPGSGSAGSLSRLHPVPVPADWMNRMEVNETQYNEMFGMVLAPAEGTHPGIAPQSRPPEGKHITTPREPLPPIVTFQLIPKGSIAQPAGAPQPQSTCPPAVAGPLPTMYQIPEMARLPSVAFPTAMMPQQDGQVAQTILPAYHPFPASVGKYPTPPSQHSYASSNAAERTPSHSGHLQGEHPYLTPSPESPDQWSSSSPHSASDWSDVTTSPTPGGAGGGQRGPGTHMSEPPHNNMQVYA

Consider `C=C[C@H](OC)[C@@H](OC(=O)Nc1ccc(SC)cc1)c1ccc(O)c(F)c1`, for which the composite z-score in assay [1] is -0.0125; in assay [2], -0.22; in assay [3], -0.0493; in assay [4], 0.2; in assay [5], 0.474; in assay [6] it was 0.756. Moreover, the composite z-score is 1.03 in assay [7], -0.212 in assay [9] and 0.109 in [10]. The z-score in assay [8] is 4.46 (inactive).

On to `CC(C)[C@H]1NC(=O)[C@@]23C(=O)N[C@@H](Cc4ccccc4)C2[C@H](C)[C@@]2(C)O[C@H]2C3/C=C/C/C=C\CNC(=O)[C@H](C)NC1=O` (stereo not given in full), for which the composite z-score in assay [1] is 0.11; in assay [2] it was -0.663; in assay [3], -0.164; in assay [4] it was 0.51; in assay [5], -1.59; in assay [6], -0.967. In addition, the composite z-score is 0.754 in assay [7], -0.367 in assay [9] and -0.399 in [10]. Also, the z-score in assay [8] is 0.194 (inactive).

With `Cc1ccc([C@@H]2CC=C(C(=O)O)[C@H](c3ccccc3)N2S(=O)(=O)c2ccc(C)cc2)cc1`, the composite z-score in assay [1] came to 0.65; in assay [2], 0.436; in [3], 0.358; in assay [4] it was 1.02; in assay [5] it was 1.49; in assay [6], 1.82. Besides, the values for the composite z-score in assay [7], in [9] and in assay [10] were 1.35, 0.549 and 0.0623, respectively. Besides, the z-score in [8] is -3.57 (inactive).

With `CCOC(=O)C[C@H]1[C@H](OC(=O)Cc2ccc3c(c2)OCO3)[C@@H](NC(=O)c2ccc3ccccc3c2)c2cc(OCCCO)ccc2N1C(=O)Cc1ccc(OC)cc1`, the composite z-score is -0.0089 in assay [1]; 0.237 in [2]; -0.0239 in assay [3]; 0.546 in assay [4]; 0.947 in [5]; 0.759 in assay [6]. The composite z-score in [7] was 0.358; in assay [9], 0.533; in assay [10], 0.0274. For the same compound, in [8], the z-score was -1.63 (inactive).

As for `CC(C)=C1C(=O)C(c2ccccc2)=C2CN3C(=O)N(CCc4ccccc4)C(=O)[C@]3(Cc3ccccc3)[C@H]21`, the composite z-score was 0.5 in assay [1]; -0.463 in assay [2]; -0.0612 in assay [3]; 0.103 in [4]; -0.272 in assay [5]; 0.0953 in assay [6]. The composite z-score in assay [7] is -0.318; in assay [9], 0.0891; in [10] it was -0.112. Moreover, the z-score in assay [8] was 0.438 (inactive).

As to `CC(c1ccccc1)C(O)C1C=CC2C(=O)N(C)C(=O)C2N1N(c1ccccc1)c1ccccc1` (stereo not given), the composite z-score in assay [1] was 1; in assay [2] it was 0.23; in [3], 0.0395; in assay [4] it was -0.167; in assay [5] it was 1.08; in assay [6] it was 0.504. For the same compound, the composite z-score is 1.03 in assay [7], 0.657 in assay [9] and -0.0024 in [10]. The z-score in assay [8] was -0.206 (inactive).

As for `CCCNC(=O)[C@@]1(Sc2ccc(C)cc2)CC(=O)N(Cc2ccccc2Cl)[C@@H]1c1ccc(CO)cc1`, the composite z-score in assay [1] was 0.295; in [2], -0.106; in assay [3], -0.0711; in [4] it was 0.122; in [5], 0.653; in assay [6], -0.0272. For the same compound, the composite z-score in [7] was 1.3; in [9], 0.427; in assay [10] it was -0.0672. For the same compound, in assay [8], the z-score is -3.75 (inactive).

Consider `Cc1ccc(N2C(=O)c3ccccc3[C@](C)(C(=O)NCC(C)C)[C@@H]2c2ccc(CO)cc2)nc1`, for which the composite z-score is 0.572 in assay [1]; -0.48 in assay [2]; 0.0988 in assay [3]; -0.662 in [4]; -1.02 in [5]; -1.05 in assay [6]. Moreover, the composite z-score in assay [7] is 1.4; in assay [9], -0.542; in [10], 0.74. In addition, the z-score in assay [8] is 0.613 (inactive).

Take `CO[C@H]1COC(=O)CC=C[C@@H](C)COC(=O)[C@@H](C)NC(=O)CC=C[C@@H]1C`: the composite z-score was -1.1 in [1]; 2.24 in assay [2]; -0.138 in assay [3]; -0.248 in [4]; -0.604 in assay [5]; -0.907 in [6]. In addition, the composite z-score in assay [7] was -0.228; in assay [9] it was 0.219; in assay [10] it was 0.0274. In addition, in [8], the z-score is -1.88 (inactive).

For the compound `COC(=O)C[C@H]1O[C@]2(C(=O)N(C)c3ccccc32)[C@@H](C)[C@@H]1[Si](C)(C)c1ccc(OC)cc1`, the composite z-score in assay [1] was -0.352; in [2], 0.0371; in assay [3] it was -0.005; in assay [4], 0.791; in [5], 0.146; in assay [6], 0.367. Further, the figures for the composite z-score in [7], in assay [9] and in [10] were 1.06, 0.673 and -0.0645, respectively. Further, the z-score in assay [8] was -2.07 (inactive).

`C=CCOC(=O)[C@@H]1[C@H]2C(=O)O[C@H](c3ccccc3)[C@H](c3ccccc3)N2[C@H](c2ccc(OCCOC(=O)[C@H]3C[C@H]4C(=O)N5CCC[C@H]5C(=O)N4[C@H]3c3ccc(O)cc3)cc2)[C@@]12C(=O)Nc1ccccc12`: the composite z-score in [1] was -0.536; in assay [2], 0.774; in [3], -0.0169; in assay [4] it was 0.691; in assay [5] it was 0.742; in assay [6], 0.968. Moreover, the composite z-score is 1.3 in [7], -0.0007 in [9] and -0.0994 in assay [10]. Further, the z-score in assay [8] was -0.619 (inactive).

With `COc1ccc(NN2C(C(O)c3cc(OC)c(OC)c(OC)c3)C=CC3C(=O)N(C4CCCCC4)C(=O)C32)cc1` (stereo not given), the composite z-score in [1] is 0.833; in assay [2] it was -0.194; in assay [3], 0.123; in assay [4], 0.767; in assay [5] it was 1.63; in assay [6], 1.09. Further, the composite z-score in assay [7] turned out to be 1.07; in [9] it was 1.51; in assay [10], 0.0734. In addition, the z-score in assay [8] is 1.02 (inactive).

As to `C[N+](C)(C)CCCCNC(=O)[C@H]1C[C@H]2C(=O)NCC(=O)N2[C@H]1c1cccc(OCCO)c1`, the composite z-score is -0.514 in assay [1]; 2.35 in assay [2]; -0.0375 in [3]; 1.15 in assay [4]; 0.0841 in [5]; 0.309 in assay [6]. Besides, the values for the composite z-score in assay [7], in assay [9] and in assay [10] were 1.43, 0.533 and 0.245, respectively. In [8], the z-score was 1.73 (inactive).

Turning to `C=CCN(C(=O)C1N(c2ccc(CCO)cc2)C(=O)C2C(C(=O)O)C3C=CC21O3)C(C)(C)C` (stereo not given), the composite z-score is 1.73 in assay [1]; -1.15 in assay [2]; -0.243 in assay [3]; -2.12 in assay [4]; -2.34 in assay [5]; -0.367 in assay [6]. Besides, the composite z-score in [7] is 0.915; in assay [9], -1.08; in assay [10] it was -0.403. Moreover, the z-score in assay [8] is 0.4 (inactive).

For `COC(=O)[C@H]1[C@@H]2COc3ccccc3[C@H]2N[C@H]1C(=O)OC`, the composite z-score in assay [1] was -0.241; in [2] it was -0.0479; in assay [3] it was -0.139; in assay [4], 0.255; in assay [5] it was 0.419; in assay [6], 0.281. Besides, the composite z-score in [7] was 0.428; in assay [9], 0.168; in assay [10], -0.189. Further, the z-score in [8] is 0.44 (inactive).

As to `COC(=O)C1=CC(c2ccc(CO)cc2)=CC(c2cccs2)N(Cc2cccc(OC(F)(F)F)c2)C=C1C(=O)OC` (stereo not given), the composite z-score was -0.0169 in assay [1]; 1.41 in assay [2]; -0.0375 in assay [3]; 0.862 in assay [4]; 1.17 in assay [5]; 2.03 in assay [6]. Moreover, the composite z-score in assay [7] came out at 1.17; in [9], 0.48; in assay [10], 0.0866. Moreover, the z-score in assay [8] is -0.497 (inactive).
